This is a sample that favours compounds with a hit; in the whole collection about 9.8% have one here.
KDM4E inh = inhibitors of human JMJD2E histone demethylase. B2RXH2. JMJD2E catalytic domain, FDH-coupled NADH fluorescence (FDH is formaldehyde dehydrogenase). Potency, µM (titrated, usually from 57.1 µM), hits mostly inhibitors. hit rate 1.6% among 230,000. AID 2147; also: nearly all actives have a fitted effect of over 50% in size
Target sequence (B2RXH2 1-337 limits assumed): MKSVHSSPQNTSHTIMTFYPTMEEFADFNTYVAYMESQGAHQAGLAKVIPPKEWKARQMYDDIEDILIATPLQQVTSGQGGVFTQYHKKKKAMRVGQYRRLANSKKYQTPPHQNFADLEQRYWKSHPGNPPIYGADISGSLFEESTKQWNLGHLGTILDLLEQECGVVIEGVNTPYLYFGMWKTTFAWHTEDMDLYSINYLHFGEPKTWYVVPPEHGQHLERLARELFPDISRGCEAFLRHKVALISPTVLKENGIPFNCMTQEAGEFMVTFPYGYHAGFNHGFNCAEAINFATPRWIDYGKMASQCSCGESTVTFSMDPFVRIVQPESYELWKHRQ
ALDH1A1 inh = blocks purified human ALDH1A1 activity; Purified ALDH1A1, NADH fluorescence, propionaldehyde substrate; P00352; hit rate 7.3% among 220,000; Potency, µM (doses to about 75.3 µM), actives largely listed as inhibitors; AID 1030
CBFb RUNX1 block = CBF-beta/RUNX1 interaction disruption; Q01196+Q13951; Potency, µM (titrated, usually from 59.8 µM), hits mostly inhibitors; 230,000 tested, under 10 active; AlphaScreen CBFb-His/RUNX1-biotin binding, biochemical; active = well fitted curve in the direction sought with a large enough effect; inconclusive = small, poorly fitted or top-dose-only effect, or another doubt; inactive = no such curve, though single readings can be large; an effect the other way counts as inactive or inconclusive
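Interaction loss through any mechanism counts as activity. Pre-formed complex of His-CBF-beta and biotin-RUNX1 (30 nM apiece) is incubated with compound 15 min, then with 50 ng nickel and 50 ng streptavidin beads for 90 min before AlphaScreen detection.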
HTT aggregate = mutant huntingtin aggregation inhibition; PC12 HttQ103-GFP aggregates, Acumen cytometry, 40 h; Potency, µM (series often up to 46.1 µM), most hits filed as inhibitors; hit rate 1.1% among 220,000; active = well fitted curve in the direction sought with a large enough effect; inconclusive = small, poorly fitted or top-dose-only effect, or another doubt; inactive = no such curve, though single readings can be large; an effect the other way counts as inactive or inconclusive; also: nearly all actives have a fitted effect of over 60% in size
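Compounds (qHTS titration) were added to PC12 cells expressing an ecdysone-driven HTT exon 1 Q103–GFP fusion after induction with 100 nM tebufenozide. Aggregate formation was measured as GFP objects in cell lysates.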
HPGD block = HPGD (human) dehydrogenase inhibition | purified HPGD, NADH fluorescence kinetic, PGE2 substrate | AID 894 | hit rate 4.3% among 150,000 | Potency, µM, actives largely listed as inhibitors | P15428
Target sequence (P15428 whole entry, looked up): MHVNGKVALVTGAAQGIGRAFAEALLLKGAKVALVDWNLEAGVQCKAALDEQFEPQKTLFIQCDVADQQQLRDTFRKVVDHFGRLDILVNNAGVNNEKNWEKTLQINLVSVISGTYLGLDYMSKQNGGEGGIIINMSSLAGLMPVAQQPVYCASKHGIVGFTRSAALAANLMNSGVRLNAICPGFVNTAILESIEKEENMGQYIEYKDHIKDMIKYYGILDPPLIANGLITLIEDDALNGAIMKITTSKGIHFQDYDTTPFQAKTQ
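NADH formation kinetics: reaction with 30 uM PGE2 and 1 mM NAD+ (final), 20 nM enzyme, Tris-HCl pH 8 with Tween 20, after 15 min compound preincubation at room temperature. Fluorescence change, last versus first of five reads.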
HTT ATP protect = Huntington cell model cytoprotection by ATP luminescence. AID 1471. hit rate 0.14% among 230,000. Potency, µM (highest dose often 56.4 µM), usual class: activators. PC12 HTT-Q103 induced, cytoprotection, ATP luminescence, 40 h; active = well fitted curve in the direction sought with a large enough effect; inconclusive = small, poorly fitted or top-dose-only effect, or another doubt; inactive = no such curve, though single readings can be large; an effect the other way counts as inactive or inconclusive; also: nearly all actives have a fitted effect of over 45% in size
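Cells were plated at 1500 per well in phenol red-free DMEM with 5% equine and 5% calf serum. Tebufenozide (100 nM final) and compounds were added, then ATPlite reagent, and luminescence was read.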
Large screens that a line does not name were inactive. Unless noted, calls follow the shape of the dose curve; as a rule, active = well fitted inhibition curve with a large enough effect (not every such curve was filed as active); inconclusive = small, poorly fitted or top-dose-only effect, or another doubt; inactive = no such curve, though single readings can be large or run the other way.

COCCNC(=O)NC(=O)CSc1nc(C)c(C)c(C)n1	none (no result: HPGD block)
CC(=C\c1ccco1)/C=C(\C#N)C(=O)NCCc1c[nH]c2ccccc12	ALDH1A1 inh inconclusive (no result: HPGD block)
O=c1c(=Nc2ccccc2O)c(=O)c2ccccc12	ALDH1A1 inh 22µM (no result: HPGD block)
CCCC(O)(CCN1CCOCC1)c1ccc(Cl)cc1 (stereo not given)	none (no result: ALDH1A1 inh, HPGD block)
Cc1cc(NC(=O)CSc2nc(N)c(NC(=O)c3ccco3)c(=O)[nH]2)no1	none (no result: ALDH1A1 inh, HPGD block)
O=C(COc1ccc(Cl)cc1)NCc1nnc(SCC(=O)N2CCCCCC2)o1	none (no result: HPGD block)
O=[N+]([O-])c1ccc(Sc2n[nH]c(-c3ccccc3)n2)nc1	KDM4E inh inconclusive, HPGD block 8.9µM
CC(=O)NS(=O)(=O)c1ccc(NC(=O)CN2C(=O)C3C4C=CC(C4)C3C2=O)cc1 (stereo not given)	none
CCCCN(C)CCNC(=O)c1ccc(Cn2c(=S)[nH]c3ccc(Br)cc3c2=O)cc1	ALDH1A1 inh inconclusive (no result: HPGD block)
Cc1ccc2cc(C(c3nnnn3C3CCCC3)N3CCN(c4ccccc4)CC3)c(=O)[nH]c2c1 (stereo not given)	KDM4E inh inconclusive, ALDH1A1 inh 8.91µM
Cc1ccccc1NC(=O)c1c(C)nn(-c2ccccc2)c1Cl	ALDH1A1 inh inconclusive, HPGD block 28µM
COCCn1c(Cc2ccccc2)nnc1SCC(=O)N(C)C	none
S=C(Nc1ccc(Cl)cc1)c1nc2ccccc2[nH]1	KDM4E inh inconclusive, CBFb RUNX1 block inconclusive
Cc1ccc(C(=O)Nc2ccc(C(=O)N3CCCCC3C)cc2)cc1 (stereo not given)	ALDH1A1 inh inconclusive (no result: HPGD block)
COc1ccc(S(=O)(=O)N2CCC(C(=O)Nc3ccccc3C)CC2)c2cccnc12	ALDH1A1 inh 22.4µM
Cn1c(C(=O)NC2CC2)cc2c(=O)n(C)c3ccccc3c21	KDM4E inh inconclusive
COc1ccc(N2C(=O)[C@@H]3[C@H](C2=O)[C@H]2c4ccccc4C=CN2[C@@H]3C(=O)Nc2ccccc2)cc1	ALDH1A1 inh 25.1µM
CCn1c(SCC(=O)Nc2ccc3c(c2)c2ccccc2n3CC)nnc1-c1cnccn1	none
O=C(COC(=O)/C=C/c1cccs1)Nc1nc(-c2ccccc2)cs1	ALDH1A1 inh 22µM (no result: HTT ATP protect)
CC(C(=O)Nc1ccccn1)N1C(=O)C2C3C=CC(C3)C2C1=O (stereo not given)	KDM4E inh inconclusive, ALDH1A1 inh 25µM (no result: HPGD block)
CCCOc1ccc(C(O)(CCC)CCN2CCCCC2)cc1 (stereo not given)	ALDH1A1 inh 25µM, HTT aggregate inconclusive
O=P(CCCCCCCCCP(=O)(c1ccccc1)c1ccccc1)(c1ccccc1)c1ccccc1	ALDH1A1 inh inconclusive, HTT aggregate 11µM
COc1ccc(CN2CCNC(=O)C2CC(=O)N2CCCCO2)cc1OC (stereo not given)	ALDH1A1 inh inconclusive (no result: HPGD block)
Cc1ccc2cc(C)c(SCC(=O)NCc3ccco3)nc2c1	ALDH1A1 inh 14µM (no result: HPGD block)
CC(NC(=S)NCc1ccc(F)cc1)C12CC3CC(CC(C3)C1)C2 (stereo not given)	ALDH1A1 inh inconclusive (no result: HPGD block)
O=c1cc(-c2ccccc2Cl)oc2c([N+](=O)[O-])c(O)cc(O)c12	HTT aggregate 1.8µM, HPGD block 28µM, HTT ATP protect inconclusive
NCCCC(N)CC(=O)NCC1NC(=O)C(CO)NC(=O)C(N)CNC(=O)C(C2CCN=C(N)N2)NC(=O)/C(=C\NC(N)=O)NC1=O (stereo not given)	none (no result: HTT aggregate)
O=C1c2ccccc2-c2ccc(C(=O)N3CCOCC3)cc21	HPGD block 11µM
CCCCN1C(=O)/C(=C(/C#N)C(=O)N2CCCC2)c2ccccc21	none (no result: ALDH1A1 inh, HPGD block)
CC(C(=O)Nc1cccc(S(=O)(=O)N2CCOCC2)c1)N1CCN(C/C=C/c2ccccc2)CC1 (stereo not given)	none (no result: HPGD block, HTT ATP protect)
CCCN1Cc2cccc(C(=O)NC(C)c3cccs3)c2C1=O (stereo not given)	ALDH1A1 inh 4µM
COc1ccc(N2C(=O)CC(Sc3n[nH]c(-c4cccc(C)c4)n3)C2=O)cc1 (stereo not given)	KDM4E inh inconclusive (no result: ALDH1A1 inh, HPGD block)
Cc1ccccc1C(=O)Nc1ccc2c(c1)OCO2	HPGD block 18µM
CCCSC1=C(C#N)C(c2ccc(Cl)cc2Cl)CC(=O)N1 (stereo not given)	ALDH1A1 inh 20µM, HPGD block 32µM
CCOC(=O)Cc1c(C)nc2c(-c3cccc(Br)c3)c[nH]n2c1=O	KDM4E inh inconclusive, ALDH1A1 inh inconclusive, HTT aggregate 11µM, HPGD block inconclusive
O=C1N/C(=C/c2cccn2-c2ccccc2)C(=O)N1Cc1ccc(F)cc1	ALDH1A1 inh inconclusive
N#Cc1ccc(C(=O)CSc2nnc(-c3ccc(C(F)(F)F)cn3)s2)cc1	ALDH1A1 inh 35µM (no result: HPGD block)
O=C1NC(=S)S/C1=C\c1ccc(SCc2ccccc2)o1	ALDH1A1 inh inconclusive, CBFb RUNX1 block inconclusive, HTT aggregate inconclusive, HPGD block 18µM
CC(=O)C1=C(c2ccccc2)NC(=S)NC1c1cc(Cl)c(OC(C)C)c(Cl)c1 (stereo not given)	ALDH1A1 inh 0.71µM, HTT aggregate inconclusive
Cc1ccc(C(=O)CNc2ccccc2C)cc1	ALDH1A1 inh 11µM
COc1ccc(CC(=O)N2CCCC(C)C2)cc1 (stereo not given)	HPGD block 28µM
CN1N=C2c3ccccc3CCCC2C1c1ccc(F)cc1 (stereo not given)	KDM4E inh inconclusive, ALDH1A1 inh inconclusive (no result: HPGD block)
CCCOc1ccc(OCCN2CCCC(C)C2)cc1 (stereo not given)	KDM4E inh inconclusive, ALDH1A1 inh inconclusive
COCCCNC(=S)N/N=C/c1ccc(O)cc1O	KDM4E inh 18µM, CBFb RUNX1 block inconclusive, HTT ATP protect inconclusive (no result: ALDH1A1 inh, HPGD block)
COc1ccc(CNC(=S)Nc2ccccc2-c2ccccc2)cc1	ALDH1A1 inh 22µM (no result: HPGD block)
O=[N+]([O-])c1ccc(NC(=S)N2CCc3ccccc3C2)cc1	ALDH1A1 inh inconclusive
COc1ccc(C(=O)NC(C(=O)NCCc2ccc3c(c2)OCCO3)C(C)C)cc1 (stereo not given)	none (no result: HPGD block)
c1ccc2c(c1)c1ccccc1n2Cn1c2ccccc2c2ccccc21	none (no result: KDM4E inh, CBFb RUNX1 block, HTT aggregate)
O=c1c(F)cn(C2CCCO2)c(=O)n1Cc1c(Cl)cccc1Cl (stereo not given)	HPGD block 16µM
COc1ccc(C2CC(O)(c3ccccc3)Oc3cc(C)c(Cl)c(C)c32)cc1 (stereo not given)	none (no result: KDM4E inh, ALDH1A1 inh, HTT aggregate, HPGD block, HTT ATP protect)
O=C(CCCCC(=O)NCc1cccs1)NCc1cccs1	none
O=C(O)COc1ccc(C(=O)Cc2ccc3c(c2)OCCCO3)c(O)c1	ALDH1A1 inh 22µM, HPGD block inconclusive
CCCc1cc(=O)[nH]c(SCC(=O)Nc2cc(C)on2)n1	HTT aggregate inconclusive (no result: HPGD block, HTT ATP protect)
O=C(Nc1ccc(Br)c(Cl)c1)C1CC1	HTT aggregate inconclusive, HPGD block 18µM
CN(c1ccc(OCc2nnc(-c3ccccc3)o2)cc1)S(=O)(=O)c1ccccc1	HPGD block 7.9µM
O=C(COC(=O)c1ccc([N+](=O)[O-])o1)Nc1cccc(S(=O)(=O)N2CCCCC2)c1	ALDH1A1 inh 11µM (no result: HPGD block)
CCCN1Cc2cccc(C(=O)Nc3ccc(C)cc3)c2C1=O	none
COc1ccc2o/c(=N\O)c(C(=O)Nc3ccccc3OC)cc2c1	ALDH1A1 inh inconclusive, HPGD block 13µM
COc1ccc(Cc2nnc(SCC(=O)N3CCc4ccccc4C3)o2)cc1	ALDH1A1 inh 13µM (no result: HPGD block)
Cn1ncc(N=Cc2ccccc2[N+](=O)[O-])c1C(N)=O	KDM4E inh inconclusive (no result: ALDH1A1 inh, HPGD block)
N/C(Cc1ccccc1)=N\OC(=O)c1cccc2ccccc12	KDM4E inh inconclusive, CBFb RUNX1 block inconclusive, HPGD block 2.5µM (no result: HTT ATP protect)
COc1ccc(C)cc1NC(=O)C(OC(=O)CNC(=O)c1cc(C)cc(C)c1)c1ccccc1 (stereo not given)	ALDH1A1 inh inconclusive
